In PubChem BioAssay (Tox21):
Records with an inconclusive call do not appear. Where a call stands in place of a potency, no number is given. Values without a mark were called inactive. Calls of active or inactive are those of the source. The call rests on the fitted dose curve; in most records, active means well fitted cell-killing curve with a large enough effect in the repeat runs; inconclusive means weak or mixed curves, or effect the other way; inactive means flat fitted curve, though single readings scatter.

Assay: qHTS assay to identify small molecule antagonists of the androgen receptor (AR) signaling pathway using the MDA cell line in the presence of 0.5 nM R1881 - cell viability counter screen (AID 1259242); further: nearly all actives have a fitted effect of over 45% in size
Settings: MDA-kb2 viability, CellTiter-Fluor protease fluorescence, 16 h; series mostly up to 92.4 µM
From the text: U.S. Tox21 Program National Center for Advancing Translational Sciences [NCATS] NIH Chemical Genomics Center [NCGC] U.S. Environmental Protection Agency [EPA] National Institutes of Environmental Health Sciences [NIEHS] National Toxicology Program [NTP] U.S. Food and Drug Administration [FDA] Tox21 Assay Overview: Androgen receptor (AR) is an important member of the nuclear receptor family. Its signaling plays a critical role in AR-dependent prostate cancer and other androgen related diseases. Considerable attention has been given in the past decades to develop methods to study and screen for the environmental chemicals that have the potential to interfere with metabolic homeostasis, reproduction, developmental and behavioral functions. Therefore AR binding assay for screening androgen antagonists can be used to identify potential endocrine disruptors. MDA-kb2 cells (from ATCC, deposited by Wilson et al.) were used to screen for AR inhibitors against Tox21 compound libraries. These cells are human breast carcinoma cells that were stably transfected with a luciferase reporter gene under control of the MMTV promoter that contains response elements for both androgen receptor (AR) and glucocorticoid receptor (GR). The current screening for identification of AR inhibitors against Tox21 libraries used lower concentration of (0.5 nM) R1881 as a stimulator. The cytotoxicity of the Tox21 compound libraries against MDA-kb2 cell line was tested by measuring live-cell protease activity using CellTiter-Fluor assay in the same wells.
Tox21 Assay Protocol Summary: MDA-kb2 cells (cells cultured without CO2) were dispensed at 3,000 cells/well in 4 uL of culture medium into white wall/solid-bottom 1536-well plates (Corning Life Sciences, Corning, NY) using a Multidrop Combi (ThermoFisher Scientific, Waltham, MA) dispenser. After the assay plates were incubated at a 37C and 0% CO2 for 5 hr, 23 nL of compounds dissolved in DMSO, positive controls or DMSO only was transferred to the assay plate by a Pintool station (Kalypsys, San Diego, CA). The transfer of compounds was followed by the addition of 1 uL of 0.5 nM (final concentration) agonist (R1881)/culture medium using a Flying Reagent Dispenser (FRD, Aurora Discovery, San Diego, CA). The plates were incubated at 37C and 0% CO2 for 16 hr. For cytotoxicity assay, 1 uL of CellTiter-Fluor reagent (Promega Corporation, Madison, WI) was added to each well using the FRD and after 30 min incubation at 37C and 0% CO2, The fluorescence intensity was measured using ViewLux plate reader (PerkinElmer, Shelton, CT).
Potency means the concentration at half of the fitted maximal effect.

Row | SMILES | Potency | viability change, negative = cytotoxic
1 | CCCC(c1cc(C(C)(C)C)c(O)cc1C)c1cc(C(C)(C)C)c(O)cc1C | 49.2 µM (active) | –
2 | CC(C)(C)C1CCC(CC2=C(O)c3ccccc3C(=O)C2=O)CC1 (stereo not given) | 10.6 µM (active) | –
3 | O=C(Nc1ccc(Oc2ccc(Cl)cc2)c(Cl)c1)c1cc(I)cc(I)c1O | inactive | –
4 | Cc1cccc(S(=O)(=O)O)c1C | inactive | –
5 | N#CC1(c2ccc(F)cc2)CCC(=O)CC1 | inactive | –
6 | CN(C/C=C/C#CC(C)(C)C)Cc1cccc2ccccc12 | inactive | –
7 | OCCCCCCCCCCCCBr | inactive | –
8 | CCCCC(CC)COC(=O)c1ccccc1C(=O)O (stereo not given) | inactive | –
9 | O=C(c1ccc(O)cc1O)c1ccc(O)cc1O | inactive | –
10 | Cc1onc(-c2c(Cl)cccc2Cl)c1C(=O)N[C@@H]1C(=O)N2[C@@H]1SC(C)(C)[C@@H]2C(=O)O | inactive | –
11 | NNC(=O)c1cccc(C(=O)NN)c1 | inactive | –
12 | CC(C)n1nc(-c2cc3cc(O)ccc3[nH]2)c2c(N)ncnc21 | inactive | –
13 | O=C(OC[C@H]1O[C@@H](OC(=O)c2cc(O)c(O)c(OC(=O)c3cc(O)c(O)c(O)c3)c2)[C@H](OC(=O)c2cc(O)c(O)c(OC(=O)c3cc(O)c(O)c(O)c3)c2)[C@@H](OC(=O)c2cc(O)c(O)c(OC(=O)c3cc(O)c(O)c(O)c3)c2)[C@@H]1OC(=O)c1cc(O)c(O)c(OC(=O)c2cc(O)c(O)c(O)c2)c1)c1cc(O)c(O)c(OC(=O)c2cc(O)c(O)c(O)c2)c1 | – | -18.2% [at 19 µM]
14 | Nc1ccccc1O | inactive | –
15 | Cc1ccc2oc(CN(Cc3ccccc3)C(=O)Nc3c(F)cc(F)cc3F)c(-c3ccc(Cl)cc3)c2c1 | inactive | –
16 | CCOC(=O)O[C@]1(C(=O)OCCl)CC[C@H]2[C@@H]3CCC4=CC(=O)C=C[C@]4(C)[C@H]3[C@@H](O)C[C@@]21C | inactive | –
17 | CCC1OCC(COc2ccc(Oc3ccccc3)cc2)O1 (stereo not given) | inactive | –
18 | CSc1cnc(C)cn1 | inactive | –
19 | CC(NN)c1ccccc1 (stereo not given) | – | -1.49% [at 19 µM]
20 | NC(=O)C1(N2CCCCC2)CCN(CCCN2c3ccccc3CCc3ccc(Cl)cc32)CC1 | 26.6 µM (active) | –

Row | SMILES | Potency | viability change, negative = cytotoxic
21 | [O-][n+]1ccccc1SSc1cccc[n+]1[O-] | 0.326 µM (active) | –
22 | CCN(C(=O)N(CC)c1ccccc1)c1ccccc1 | inactive | –
23 | Oc1ccc(Cl)cc1Sc1cc(Cl)ccc1O | 29.8 µM (active) | –
24 | O=Cc1cc(O)ccc1Br | inactive | –
25 | Cc1ccc(-n2nc(C(C)(C)C)cc2NC(=O)Nc2ccc(OCCN3CCOCC3)c3ccccc23)cc1 | inactive | –
26 | C/C=C1/C(=O)C[C@H]2[C@@H]3CCC4=CC(=O)CC[C@]4(C)[C@H]3CC[C@]12C | inactive | –
27 | CCCCCCCC(=O)[O-].CCCCCCCC(=O)[O-].[Zn+2] | inactive | –
28 | Oc1cc2ccccc2c2ccccc12 | 19.3 µM (active) | –
29 | Nc1cc(C(F)(F)F)ccc1S | inactive | –
30 | Oc1ccc2c(c1)-c1ccccc1C2 | inactive | –
31 | [Cl][Au]([Cl])[Cl] | 24.3 µM (active) | –
32 | CCCCCCCCOC(=O)c1ccc(O)cc1 | inactive | –
33 | CCCCCOC(=O)CCCC | inactive | –
34 | Oc1cccc2cc3cccc(O)c3c(O)c12 | inactive | –
35 | CCCCCCCCS(=O)C(C)Cc1ccc2c(c1)OCO2 (stereo not given) | inactive | –
36 | CCCCCCCCOc1ccccc1C(=O)Nc1ccc(C(=O)OCC[N+](C)(CC)CC)cc1 | inactive | –
37 | C/C=C(\C)C(=O)OCc1ccccc1 | inactive | –
38 | CCC1=C[C@@H]2CN(C1)Cc1c([nH]c3ccccc13)[C@@](C(=O)OC)(c1cc3c(cc1OC)N(C)[C@H]1[C@@](O)(C(=O)OC)[C@H](OC(C)=O)[C@]4(CC)C=CCN5CC[C@]31[C@@H]54)C2 | inactive | –
39 | CCCCCCCCn1sc(Cl)c(Cl)c1=O | 15.4 µM (active) | –
40 | CC(C)(C)C(=O)OCOC(=O)C1N2C(=O)CC2S(=O)(=O)C1(C)C (stereo not given) | inactive | –
